Screening data as filed in PubChem BioAssay.
Most compounds without a hit are left out; they make up all but 12% or so of the library.
LASV entry inh: blocks Lassa virus binding to or entry into cells; Lassa virus pseudotype entry inhibition, cell reporter; 1.2% of 300,000 active; Potency, µM (titrated, usually from 37.9 µM), without a hit: at the top dose activity change, negative = inhibition, usual class: inhibitors; calls by dose curve; tested in HEK293 cells; further: potency means the concentration at half of the fitted maximal effect; on the % scale 0 is the no-effect control and ±100 the full control effect; nearly all actives have a fitted effect of over 50% in size
Marburg entry inh: Marburg virus entry inhibition; Marburg virus pseudotyped entry inhibition, cell reporter; AID 540276; Potency, µM (titrated, usually from 37.8 µM), without a hit: at the top dose activity change, negative = inhibition, actives largely listed as inhibitors; 1.8% of 300,000 active; calls by dose curve; tested in HEK293 cells; further: potency means the concentration at half of the fitted maximal effect; on the % scale 0 is the no-effect control and ±100 the full control effect
Shiga toxin inh: Shiga toxin inhibition | inhibition, % at 38.7 µM | Vero cells, Shiga toxin protein synthesis inhibition reporter | 9.2% of 290,000 active; in the data active means inhibition mostly above about 28%, no sharp cut-off; inactive means mostly below about 43%; further: 0% is about no effect
CHX counter: affects cycloheximide protein synthesis inhibition readout, counter-screen. cell reporter, cycloheximide protein synthesis inhibition counterscreen. max response, %. 12% of 300,000 active. AID 2314; in the data active means max response mostly above about 13%, no sharp cut-off; inactive means mostly below about 14%; further: read at 38.3 µM for the half of the compounds with a filed dose; 0% is about no effect
* hit, by the source's call; ? = inconclusive; . = not tested or not shown; [ ] = dose if it differs, or a comment.

SMILES | LASV entry inh | Marburg entry inh | Shiga toxin inh | CHX counter
CSCCC(NC(=O)c1cc([N+](=O)[O-])ccc1Cl)C(=O)O (stereo not given) | 1% | -3% | -3 | 1
CN(Cc1ccccc1)C(=O)c1cn(C)c2ccc(S(=O)(=O)N3CCCC3)cc2c1=O | . | . | 0 | 15
N/C(=N\OCc1ccc([N+](=O)[O-])cc1)c1ccncc1 | -8% | 8%[46.1 µM] | 58* | 27*
CC(=O)c1cccc(NC(=S)NC(=O)c2cccc(C)c2)c1 | -5% | ? | 83* | 40*
O=C(CSc1ncc(CO)n1Cc1ccccc1)Nc1ccc(C(F)(F)F)cc1 | -18%[46.1 µM] | . | . | .
O=C(NCc1ccccc1Cl)c1ccc2nc(Cc3ccccc3)oc2c1 | 11%[46.1 µM] | . | . | .
CCN(C(=O)c1cc2c(=O)n3cccc(C)c3nc2s1)c1ccc(C)c(C)c1 | -28%[46.1 µM] | ? | . | .
CCC(C)NC(=O)c1c(C)oc2nc(C)nc(N3CCOCC3)c12 (stereo not given) | 11%[46.1 µM] | . | . | .
O=C(NCc1cccs1)c1cc(-c2ccccc2)on1 | -2% | 2% | 118* | 30*
COc1ccc(-c2nc(NC3=NCCCCC3)sc2C)cc1 | ? | ? | 14 | 8
Cc1ccc(C(=O)Nc2ccc3c(c2)nc(CCNC(=O)c2ccco2)n3C)cc1 | ? | ? | 44* | 32*
Fc1ccc(-c2csc(-c3ccccn3)n2)cc1F | . | . | 175* | 46*
CC1Cc2cc(S(=O)(=O)CCC(=O)Nc3ccc(F)cc3)ccc2N1C(=O)C1CC1 (stereo not given) | 0%[46.1 µM] | . | . | .
O=C(c1ccc(Cl)s1)N1CCN(S(=O)(=O)c2ccc(Cl)cc2)CC1 | -28%[46.1 µM] | 4%[46.1 µM] | . | .
CC(C)CC(=O)N=Nc1c(O)[nH]c2ccccc12 | . | . | 106* | 26*
Nc1nc(Nc2ccc(Cl)cc2)nc2ccccc12 | ? | ? | 27 | 30*
Clc1ccccc1-c1ncc(-c2ccccc2)o1 | . | . | . | 26*
S=C=Nc1cccc(NC(=S)NCCCCNC(=S)Nc2cccc(N=C=S)c2)c1 | . | . | 2 | -1
CCOc1ccc(C(=O)NC(=S)Nc2ccccc2N2CCOCC2)cc1Br | ? | ? | -9 | -3
Cc1cccc(/C=C2/S/C(=N/N=C3\CC4CCC3(C)C4(C)C)NC2=O)c1 (stereo not given) | 14µM* | ? | -4 | -2
Cc1ccc(C(O)P(=O)(OCc2ccccc2)c2ccc(N(C)C)cc2)cc1 (stereo not given) | . | . | 20 | -1
COc1ccc(-c2nc(-c3ccncc3)no2)cc1OC | 2% | 7% | 79* | 48*
COc1ccccc1C(=O)n1nc(-c2ccccc2)nc1NCc1ccc(Cl)cc1 | -17%[46.1 µM] | ? | . | .
Cc1ccc(C(NC(=O)/C=C\c2ccc3c(c2)OCO3)C(=O)Nc2ccc3c(c2)OCO3)cc1 (stereo not given) | 7% | ? | -6 | 9
COc1ccc(O)c(C(=O)c2cnn(-c3ccc(Cl)cc3)c2)c1 | . | -17%[46.1 µM] | 40* | 20
SMILES | LASV entry inh | Marburg entry inh | Shiga toxin inh | CHX counter
Cc1ccc2nc3sc(C(=O)Nc4ccc(N5CCOCC5)cc4)c(N)c3cc2c1 | . | . | 54 | 24*
O=C(O)c1ccccc1OCCOc1ccccc1 | 4% | 9% | 12 | 8
COc1ccc(NC(=O)Nc2cccc(C(F)(F)F)c2)cn1 | ? | -26%[46.1 µM] | 31 | 6
COc1cccc(CN2CC(C(=O)NCCN3CCOC3=O)CCC2=O)c1 (stereo not given) | . | . | -6 | -1
C=CCNc1nc(Cl)nc(Nc2ccc(OCC)cc2)n1 | . | . | -15 | -4
CCc1nnc(NC(=O)c2nc(S(=O)(=O)Cc3ccc(C)cc3)ncc2Cl)s1 | ? | ? | 78* | 57*
Cc1cc(C(=O)Nc2nc3ccc(S(C)(=O)=O)cc3s2)c(C)o1 | ? | ? | 30* | 16*
Cc1cc(C)cc(OCCOCCn2c(-c3ccc(Cl)cc3)nc3ccccc3c2=O)c1 | -23%[46.1 µM] | 7.1µM* | . | .
CN1CCN(C(=S)NCCc2ccccc2)CC1 | 10% | 7% | 44 | 35*
CCN(CC(=O)Nc1ccc2c(c1)OCCO2)C(=O)C(C)Oc1ccc(F)cc1 (stereo not given) | 12% | -6%[46.1 µM] | . | .
CC(=O)Nc1ccc2c(c1)nc(CCN1CCC(C)CC1)n2C | 6% | 3% | -4 | 4
COc1cc(/C=C/C(=O)OCC(=O)c2c(N)n(C)c(=O)n(C)c2=O)ccc1OCC#N | ? | 6.3µM* | 47 | -2
O=C(NNc1ccccc1[N+](=O)[O-])Nc1ccc(Cl)c(Cl)c1 | -10% | ? | 16* | 17
Cc1ccc(C)c(S(=O)(=O)N2CCCC2CNC(=O)C(=O)NCC2CCCO2)c1 (stereo not given) | 5% | 13%[46.1 µM] | . | .
CC(Sc1nncn1C)C(=O)Nc1nnc(-c2ccccc2)s1 (stereo not given) | . | . | 46* | 23*
Cc1cc(/C=C(\C#N)C(=O)NCc2cccs2)c(C)[nH]1 | 1% | -4%[14.2 µM] | 67 | 16*
COCCn1c(C)cc(/C=C2/NC(=O)N(c3cccc(Cl)c3)C2=O)c1C | . | . | 64* | 38*
N/C(=N/OC(=O)c1ccccc1Cl)c1ncc([N+](=O)[O-])s1 | ? | ? | 68* | 35*
CC(C)(C)NC(=O)[C@H]1CN(Cc2cccnc2)CCN1C[C@@H](O)C[C@@H](Cc1ccccc1)C(=O)N[C@H]1c2ccccc2C[C@H]1O | . | . | -9 | -4
O=S(=O)(NCC1CCN(c2ccc(S(=O)(=O)N3CCOCC3)cc2)CC1)c1ccc(F)cc1 | . | ? | -9 | -5
Cc1ccccc1OCc1nc(-c2ccc(NC(=O)c3ccco3)cc2)no1 | ? | ? | 52* | 35*
O=C(NCc1cccnc1)c1cccc(OC2CCN(Cc3ccc(CO)o3)CC2)c1 | -1% | -8% | -24 | 10
O=C(CN1CCCCCC1)NN(Cc1ccccc1)c1ccccc1 | ? | ? | -13 | -1
O=C(c1ccccn1)c1cc2ccccc2n1S(=O)(=O)c1ccccc1 | 23% | 21% | 43* | 26*
CC(C)(C)NC(=O)CN(Cc1cccs1)C(=O)C1COc2ccccc2O1 (stereo not given) | -20% | 0% | 5 | -1
SMILES | LASV entry inh | Marburg entry inh | Shiga toxin inh | CHX counter
CCc1ccc(N/C(SCc2cccc(F)c2)=C(/C#N)C(=O)NCc2ccco2)cc1 | ? | 21µM* | 29 | 21*
CCN(Cc1ccccc1)S(=O)(=O)c1ccc(C(=O)N2CCN(c3nc4ccccc4s3)CC2)cc1 | 0% | ? | -7 | 0
COC(=O)c1cc(NC(=O)CN(c2ccccc2)S(=O)(=O)N(C)C)ccc1Cl | -13%[46.1 µM] | ? | . | .
Cc1ccc(NC(=O)C(C)SCc2ccccc2)cc1 (stereo not given) | . | . | 82* | 30*
CCCC(c1nnnn1CC1CCCO1)N1CCN(c2cc(Cl)ccc2C)CC1 (stereo not given) | ? | ? | 2 | -3
C=CCOc1c(Cl)cc(C(=S)N2CCCC2)cc1OCC | ? | -8% | 6 | -2
O=Nc1[nH]c(=O)c(/C=C(\O)c2ccccc2)nc1NO | ? | ? | 62* | 59*
O=C(O)c1ccc(Cl)c(S(=O)(=O)Nc2ccc(OCc3ccccc3)cc2)c1 | -9% | 5%[46.1 µM] | 62* | 23*
O=CN1CCN(S(=O)(=O)c2ccc(S(=O)(=O)NC3CCCCC3)cc2)CC1 | 11%[46.1 µM] | 6%[46.1 µM] | -15 | -2
Cc1ccc(C(=O)NC(C)CCc2ccccc2)cc1[N+](=O)[O-] (stereo not given) | -14% | -5% | 11 | 5
CC1CCCCC1NC(=S)NC(=O)c1sc2ccccc2c1Cl (stereo not given) | 6% | -7% | -7 | 12*
CCc1nnc(NC(=O)c2ccc(S(C)(=O)=O)cc2)s1 | . | . | 4 | 5
